Calls of active or inactive are those of the source. Rule for the calls: active = hit-call score of the fitted dose curve at least 0.9, where 1 is the maximum; inactive = score below 0.9.

CCAAT/enhancer-binding protein beta (Homo sapiens), sequence (P17676 whole entry, looked up): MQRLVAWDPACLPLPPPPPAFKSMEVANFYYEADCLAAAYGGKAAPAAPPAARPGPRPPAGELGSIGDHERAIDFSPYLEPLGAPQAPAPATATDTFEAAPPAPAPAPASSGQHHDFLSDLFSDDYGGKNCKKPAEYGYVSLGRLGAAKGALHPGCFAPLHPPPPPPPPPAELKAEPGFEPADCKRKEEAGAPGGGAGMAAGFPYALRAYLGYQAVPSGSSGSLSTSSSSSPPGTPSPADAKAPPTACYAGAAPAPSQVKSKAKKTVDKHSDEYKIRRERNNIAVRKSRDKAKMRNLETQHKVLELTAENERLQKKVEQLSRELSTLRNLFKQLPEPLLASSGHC

System in one assay: not listed separately
The experiment in a line: ATG_CRE_CIS: Attagene CIS-FACTORIAL HepG2 Assay for human cAMP Responsive Element (CRE) binding protein 3 (AID 2282926). Particulars: HepG2 CRE cis-reporter, Attagene multiplexed mRNA; actives raise or lower the signal. In a few lines:
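HepG2 cells transiently transfected with cis-element-driven multiple reporter transcription units; CRE reporter mRNA measured 24 h after dosing by RT-PCR, 6-FAM labelling, HpaI digestion and capillary electrophoresis. Bidirectional fit versus DMSO baseline.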
On to `Nc1ccc(Oc2ccc(N)cc2)cc1`, for which the compound was classed as inactive.
On the same count and under the same terms, with `C1=Cc2cccc3cccc1c23` the entry was “inactive”; with `Cc1ccc(N)c(N)c1`, “inactive”.
For `CC(C)COC(=O)c1ccccc1C(=O)OCC(C)C`, the AC50 (commonly the concentration at which the activity in the assay is half-maximal) is 59.3 µM (active).
Take `CCC12COCN1COC2`: the result was inactive.
Same read-out and setting: with `Oc1ccc2ccc3cccc4ccc1c2c34` the entry was “inactive”; with `Nc1cc(Cl)cc(C(=O)O)c1Cl`, “inactive”; with `CN(C)c1ccccc1`, “inactive”.
On to `Cc1ccc(N)cc1`, for which the compound was classed as inactive.
On to `C=CCc1ccc2c(c1)OCO2`, for which the compound was classed as inactive.
The same measure, in the same setting: in the case of `CCCSC(=O)N(CCC)CCC` it was “inactive”.
In the case of `Cc1cc(N=Nc2ccccc2C)ccc1N`, the compound was classed as inactive.
Same read-out and setting: in the case of `CN(C)C(=O)Nc1ccc(Cl)cc1` it was “inactive”.
Still for that read-out and setting: in the case of `O=P(OCCCl)(OCCCl)OCCCl` it was “inactive”.
On the same count and under the same terms, with `CC(C)(C)C(O)(CCc1ccc(Cl)cc1)Cn1cncn1` (stereo unspecified) the entry was “inactive”; with `Brc1ccc(Oc2ccccc2)cc1`, “inactive”; with `Nc1ccc(Cc2ccc(N)cc2)cc1`, “inactive”.
For `CC(C)(O)c1cnn2c(-c3ccc(F)c(-c4c(F)cccc4C#N)c3)cnc2n1`, the AC50 is 40 µM (active).
As to `CCN(CC)CCO`, the compound was classed as inactive.
On to `Clc1ccc(C(c2ccc(Cl)cc2)C(Cl)(Cl)Cl)cc1`, for which the compound was classed as inactive.
Consider `O=C1CCCO1`, for which the call was inactive.
With `O=[N+]([O-])C(Br)(CO)CO`, the AC50 is 170 µM (active).
On to `CCCCCOC(=O)c1ccccc1C(=O)OCCCCC`, for which the compound was called inactive.
On the same count and under the same terms, with `[As]#[In]` the entry was “inactive”; with `CCC[CH2][Sn]([Cl])([CH2]CCC)[CH2]CCC`, “inactive”.
Still for that read-out and setting: with `c1ccc(N=Nc2ccccc2)cc1` the entry was “inactive”.
Turning to `Cc1cccc(N)c1N`, the AC50 is 158 µM (active).
As for `OCCOCCO`, the compound was classed as inactive.

Another assay has as its target CCAAT/enhancer-binding protein beta (Homo sapiens) (UniProt P17676). Kind of assay: ATG_C_EBP_CIS: Attagene CIS-FACTORIAL HepG2 Assay for human CCAAT/Enhancer Binding Protein (C/EBP) beta (AID 2282927). Particulars: HepG2 Attagene cis-factorial transcription factor reporter; actives raise or lower the signal. The method in brief: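 HepG2, transient MRTU transfection, 24 h treatment. RT-PCR plus CE fluorescence; DMSO negative control, bidirectional fit.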
In the case of `Nc1ccc(Oc2ccc(N)cc2)cc1`, the result was inactive.
Take `C1=Cc2cccc3cccc1c23`: the result was inactive.
Still for that read-out and setting: in the case of `Cc1ccc(N)c(N)c1` it was “inactive”; in that of `CC(C)COC(=O)c1ccccc1C(=O)OCC(C)C`, “inactive”.
For the compound `CCC12COCN1COC2`, the outcome was inactive.
In the case of `Oc1ccc2ccc3cccc4ccc1c2c34`, the result was inactive.
Same read-out and setting: in the case of `Nc1cc(Cl)cc(C(=O)O)c1Cl` it was “inactive”; in that of `CN(C)c1ccccc1`, “inactive”.
Consider `Cc1ccc(N)cc1`, for which the result was inactive.
The same measure, in the same setting: in the case of `C=CCc1ccc2c(c1)OCO2` it was “inactive”.
The same measure, in the same setting: with `CCCSC(=O)N(CCC)CCC` the entry was “inactive”; with `Cc1cc(N=Nc2ccccc2C)ccc1N`, “inactive”.
Same read-out and setting: with `CN(C)C(=O)Nc1ccc(Cl)cc1` the entry was “inactive”; with `O=P(OCCCl)(OCCCl)OCCCl`, “inactive”; with `CC(C)(C)C(O)(CCc1ccc(Cl)cc1)Cn1cncn1` (stereo unspecified), “inactive”.
Turning to `Brc1ccc(Oc2ccccc2)cc1`, the result was inactive.
For `Nc1ccc(Cc2ccc(N)cc2)cc1`, the outcome was inactive.
With `CC(C)(O)c1cnn2c(-c3ccc(F)c(-c4c(F)cccc4C#N)c3)cnc2n1`, the outcome was inactive.
In the case of `CCN(CC)CCO`, the outcome was inactive.
On the same count and under the same terms, in the case of `Clc1ccc(C(c2ccc(Cl)cc2)C(Cl)(Cl)Cl)cc1` it was “inactive”; in that of `O=C1CCCO1`, “inactive”.
For `O=[N+]([O-])C(Br)(CO)CO`, the AC50 was 156 µM (active).
With `CCCCCOC(=O)c1ccccc1C(=O)OCCCCC`, the result was inactive.
The same measure, in the same setting: with `[As]#[In]` the entry was “inactive”.
On to `CCC[CH2][Sn]([Cl])([CH2]CCC)[CH2]CCC`, for which the AC50 was 0.097 µM (active).
With `c1ccc(N=Nc2ccccc2)cc1`, the outcome was inactive.
The same measure, in the same setting: with `Cc1cccc(N)c1N` the entry was “inactive”; with `OCCOCCO`, “inactive”.

The values above are taken from PubChem BioAssay (EPA / NIEHS).
